In PubChem BioAssay (Tox21) one finds Potency data, which are given here for 53 compounds.

Assay [1] can be described thus: cAMP Responsive Elements (CRE) small molecule antagonists, cell-based qHTS assay: qHTS cell viability counter screen (AID 2060913). Also: nearly all actives have a fitted effect of over 40% in size. The method, boiled down: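 HEK293T CRE-bla, 2,000 cells/well, 18 h preincubation; cpd in DMSO + NKH477 0.25 uM final, 3 h 37 C/5% CO2; LiveBLAzer 2 h RT, then CellTiter-Glo 30 min RT, luminescence.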
Background: Quantitative high-throughput screening tests each substance at several concentrations.

Assay [2] in a line: cAMP Responsive Elements (CRE) small molecule agonists, cell-based qHTS assay: qHTS cell viability counter screen (AID 2060914). Also: nearly all actives have a fitted effect of over 50% in size. In short, it runs like this: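 In the same wells as the reporter read, viability of CRE-bla HEK 293T cells was quantified by CellTiter-Glo luminescence after a 3 h compound exposure.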

Results filed as inconclusive are left out. A call without a number means that no potency is given here. Active and inactive are the calls of the source. Calls follow the shape of the dose curve; as a rule, active = well fitted cell-killing curve with a large enough effect in the repeat runs; inconclusive = weak or mixed curves, or effect the other way; inactive = flat fitted curve, though single readings scatter.
Potency is read from the fitted curve at half-maximal effect.

As for `COC(=O)C(C)=O`, the Potency entry in assay [1] and in assay [2] was “inactive” in each case.
Take `CN1CCN(C(c2ccccc2)c2ccccc2)CC1`: the Potency result in assay [1] and in assay [2] was “inactive” throughout.
On to `CCCCCCCCCC[N+](C)(CCCCCCCCCC)CCC[Si](OC)(OC)OC`, for which the Potency in assay [1] is 27.3 µM (active); in assay [2] it was 24.3 µM (active).
Consider `CC[C@]1(O)C[C@@H]2CN(CCc3c([nH]c4ccccc34)[C@@](C(=O)OC)(c3cc4c(cc3OC)N(C)[C@H]3[C@@](O)(C(=O)OC)[C@H](OC(C)=O)[C@]5(CC)C=CCN6CC[C@]43[C@@H]65)C2)C1`, for which the Potency entry in assay [1] and in assay [2] was “inactive” throughout.
Regarding `N#CCN(CC#N)CCN(CC#N)CC#N`, the Potency result in assay [1] and in assay [2] was “inactive” in each case.
As to `COc1cccc2c1C(=O)c1c(O)c3c(c(O)c1C2=O)C[C@@](O)(C(=O)CO)C[C@@H]3O[C@H]1C[C@H](N)[C@H](O)[C@H](C)O1`, the Potency result in assay [1] and in assay [2] was “inactive” in each case.
In the case of `CCOC(=O)COc1cc(-n2ncc(C(F)(F)F)c(C)c2=O)c(F)cc1Cl`, the Potency entry in assay [1] and in assay [2] was “inactive” throughout.
`N=C1C=CC(=C(c2ccc(N)cc2)c2ccc(N)cc2)C=C1`: the Potency in assay [1] is 50.8 µM (active). Also, in assay [2], the Potency entry is “inactive”.
The corresponding values for `CCCCCCCCCCCCS` are “inactive” and “inactive”.
Take `COc1cc2ncnc(Nc3ccc(F)c(Cl)c3)c2cc1OCCCN1CCOCC1`: the Potency result in assay [1] and in assay [2] was “inactive” each time.
Regarding `Cc1cccc2sc(N)nc12`, the Potency result in assay [1] and in assay [2] was “inactive” throughout.
Regarding `CC(C)C[C@H]1C(=O)N2CCC[C@H]2[C@]2(O)O[C@](NC(=O)[C@@H]3C=C4c5cccc6[nH]c(Br)c(c56)C[C@H]4N(C)C3)(C(C)C)C(=O)N12`, the Potency entry in assay [1] and in assay [2] was “inactive” throughout.
Take `O=[N+]([O-])C1(Br)COCOC1`: the Potency entry in assay [1] and in assay [2] was “inactive” each time.
In the case of `NC(=O)Nc1ccc(Cl)cc1`, the Potency entry in assay [1] and in assay [2] was “inactive” in each case.
With `[O-]/[N+](=N\O)c1ccccc1`, the Potency entry in assay [1] and in assay [2] was “inactive” throughout.
Turning to `CC(C)(C)c1ccc(S)cc1`, the Potency result in assay [1] and in assay [2] was “inactive” each time.
As to `COc1cc([C@H]2Oc3cc([C@H]4Oc5cc(O)cc(O)c5C(=O)[C@@H]4O)ccc3O[C@@H]2CO)ccc1O`, the Potency entry in assay [1] and in assay [2] was “inactive” each time.
Consider `Clc1cccc(Cl)n1`, for which the Potency result in assay [1] and in assay [2] was “inactive” throughout.
Consider `CC(=O)OCc1ccco1`, for which the Potency entry in assay [1] and in assay [2] was “inactive” each time.
Regarding `COC(=O)C(C)O` (stereo unspecified), the Potency entry in assay [1] and in assay [2] was “inactive” in each case.
For `CC(CCC(=O)O)C(=O)O` (stereo unspecified), the Potency result in assay [1] and in assay [2] was “inactive” in each case.
Regarding `C[C@H](CS)C(=O)N1CCC[C@H]1C(=O)O`, the Potency entry in assay [1] and in assay [2] was “inactive” in each case.
`CC(C)(c1ccccc1)c1ccccc1`: the Potency result in assay [1] and in assay [2] was “inactive” in each case.
Consider `CC(=O)[C@@]1(O)CC[C@H]2[C@@H]3C[C@H](C)C4=CC(=O)CC[C@]4(C)[C@H]3CC[C@@]21C`, for which the Potency result in assay [1] and in assay [2] was “inactive” each time.
With `CCc1ccc2c(c1)C(=O)c1ccccc1C2=O`, the Potency entry in assay [1] and in assay [2] was “inactive” each time.
Consider `COc1ccccc1OCC(O)CN1CCN(CC(=O)Nc2c(C)cccc2C)CC1` (stereo unspecified), for which the Potency result in assay [1] and in assay [2] was “inactive” in each case.
With `CCCOC(=O)c1c(Cl)c(Cl)c(Cl)c(Cl)c1C(=O)OCCC`, the Potency result in assay [1] and in assay [2] was “inactive” each time.
Consider `CCOc1ccccc1C(N)=O`, for which the Potency entry in assay [1] and in assay [2] was “inactive” throughout.
Take `CC(=O)C=O`: the Potency result in assay [1] and in assay [2] was “inactive” each time.
As to `C1CN(CCOCCN2CCOCC2)CCO1`, the Potency result in assay [1] and in assay [2] was “inactive” throughout.
In the case of `CN(C(=O)C(Cl)Cl)c1ccc(OC(=O)c2ccco2)cc1`, the Potency entry in assay [1] and in assay [2] was “inactive” throughout.
In the case of `CN(C)c1ccc(O)c2c1C[C@H]1C[C@H]3[C@H](N(C)C)C(=O)C(C(N)=O)=C(O)[C@@]3(O)C(=O)C1=C2O`, the Potency result in assay [1] and in assay [2] was “inactive” in each case.
Consider `Nc1ccc(Cl)cc1Cl`, for which the Potency entry in assay [1] and in assay [2] was “inactive” throughout.
Regarding `CC(C)=CC1CC(C)CCO1` (stereo unspecified), the Potency result in assay [1] and in assay [2] was “inactive” in each case.
`O=C1OC2(c3ccc(O)cc3Oc3cc(O)ccc32)c2ccc(N=C=S)cc21`: the Potency entry in assay [1] and in assay [2] was “inactive” each time.
In the case of `O=C(Nc1ccc(Cl)cc1)Nc1ccc(Cl)c(Cl)c1`, the Potency result in assay [1] and in assay [2] was “inactive” in each case.
Take `Cc1cccc(N)n1`: the Potency result in assay [1] and in assay [2] was “inactive” throughout.
Turning to `CN(C)CCN1CCOCC1`, the Potency entry in assay [1] and in assay [2] was “inactive” in each case.
As for `O=C(CS)Nc1ccccc1`, the Potency result in assay [1] and in assay [2] was “inactive” each time.
As to `O=c1[nH][nH]c2ccccc12`, the Potency result in assay [1] and in assay [2] was “inactive” throughout.
As for `CC1=NN(c2ccccc2)C(=O)C1`, the Potency result in assay [1] and in assay [2] was “inactive” throughout.
Regarding `NC(=Nc1ccccc1)Nc1ccccc1`, the Potency entry in assay [1] and in assay [2] was “inactive” each time.
Take `CCC(=O)Nc1ccc(O)cc1`: the Potency entry in assay [1] and in assay [2] was “inactive” throughout.
Consider `C=CCCC(=O)O`, for which the Potency entry in assay [1] and in assay [2] was “inactive” throughout.
As to `COc1cc2nc(N3CCN(C(=O)C4COc5ccccc5O4)CC3)nc(N)c2cc1OC` (stereo unspecified), the Potency result in assay [1] and in assay [2] was “inactive” each time.
As to `O=C(O)CNC(=O)c1ccc([N+](=O)[O-])cc1`, the Potency result in assay [1] and in assay [2] was “inactive” throughout.
Regarding `CCCCC(CC)COP(=O)(O)O` (stereo unspecified), the Potency entry in assay [1] and in assay [2] was “inactive” throughout.
Consider `C=CCNC(N)=S`, for which the Potency entry in assay [1] and in assay [2] was “inactive” throughout.
For the compound `O=c1[nH]cnc2ccccc12`, the Potency entry in assay [1] and in assay [2] was “inactive” in each case.
`CCCCC1C(=O)N(c2ccccc2)N(c2ccc(O)cc2)C1=O` (stereo unspecified): the Potency result in assay [1] and in assay [2] was “inactive” in each case.
Take `CNC[C@H](O)[C@@H](O)[C@H](O)[C@H](O)CO`: the Potency result in assay [1] and in assay [2] was “inactive” throughout.
In the case of `NC(=O)CCCCC(N)=O`, the Potency entry in assay [1] and in assay [2] was “inactive” in each case.
Regarding `O=C(O)c1ccc(S(=O)(=O)O)cc1C(=O)O`, the Potency result in assay [1] and in assay [2] was “inactive” each time.
